The list is not random: actives were taken first. Their share in the collection is about 3.1%.
TrxR1 substrate = substrates of rat thioredoxin reductase 1. Potency, µM (titrated, usually from 114 µM), inactives show at the highest dose activity change, negative = substrate turnover. O89049. purified TrxR1 substrate turnover, NADPH consumption readout. 390,000 compounds, 0.01% hits; further: on the % scale 0 is the no-effect control and ±100 the full control effect; nearly all actives have a fitted effect of over 50% in size
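Rat TrxR1, dispensed at 90 nM, was prereduced with 400 uM NADPH (final) for 5 min at ~22 deg C, then incubated with compound 15 min before 400 uM selenite. A first-read NADPH fluorescence drop versus no-compound background flagged substrates.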
Mito fusion yeast = mitochondrial division inhibition or fusion activation. AID 485298. S. cerevisiae fusion-defective mutant growth rescue, CellTiterGlo 48 h. Potency, µM (series often up to 46.1 µM), for the others: at the highest dose growth rescue (activation), actives largely listed as activators. 320,000 compounds, 0.23% hits; further: % of control where 0% means no effect; nearly all actives have a fitted effect of over 45% in size
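Read-out: ATP-based luminescence (CellTiterGlo, 10 min ambient) reporting growth of fusion-defective ts yeast after 48 hours at 37C on glycerol/ethanol YPEG medium in the presence of compound.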
Nrf2 inh = blocks Nrf2 signaling | AID 504444 | Potency, µM (doses to about 46 µM), for inactives: at the highest dose activity change, negative = inhibition, most hits filed as inhibitors | 360,000 compounds, 2.1% hits | A549 ARE-Fluc reporter, luciferase luminescence, 18-24 h; further: on the % scale 0 is the no-effect control and ±100 the full control effect; nearly all actives have a fitted effect of over 60% in size
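Reporter: ARE-Fluc in A549. Exposure: 18-24 h, 37 °C, 5% CO2, 5% FBS OPTI-MEM. Readouts: fluorescent cytotoxicity (CellTiter-Fluor), then luminescent Nrf2 signal after BugLite.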
mIDH1 inhibitor = inhibitors of human mutant IDH1 R132H; O75874; IDH1-R132H enzyme, NADPH consumption, diaphorase/resazurin fluorescence; Potency, µM (top dose mostly 76.6 µM), inactives show at the top dose activity change, negative = inhibition, hits mostly inhibitors; 390,000 compounds, 0.093% hits; AID 602179; further: on the % scale 0 is the no-effect control and ±100 the full control effect; nearly all actives have a fitted effect of over 65% in size
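IDH1-R132H (0.5 ug/mL) preincubated 30 min with compound, then NADPH (0.016 mM) and alpha-KG (2 mM) added; 80 min at RT, pH 7.5. Remaining NADPH coupled via diaphorase/resazurin to fluorescence (540/590 nm); concentration-response curves normalized to no-enzyme control.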
A549 tox-1 = counter-screen for Nrf2 inhibitors: cytotoxicity in A549 cells; A549 ARE-Fluc cells, CellTiter-Fluor viability, 18-24 h; Potency, µM (titrated, usually from 46 µM), inactives show at the top dose activity change, negative = cytotoxicity, usual class: inhibitors; 390,000 compounds, 0.16% hits; AID 504648; further: on the % scale 0 is the no-effect control and ±100 the full control effect
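Cytotoxicity counterscreen: CellTiter-Fluor fluorescence was measured in A549 ARE_Fluc cells after 18-24 h of compound exposure in a concentration series. The subsequent BugLite luminescent read reports ARE-luciferase activity.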
TrxR1 inh = blocks rat thioredoxin reductase 1; recombinant rTrxR1, NADPH fluorescence consumption, selenite substrate; Potency, µM (titrated, usually from 114 µM), inactives show at the top dose activity change, negative = inhibition, actives largely listed as inhibitors; 390,000 compounds, 1% hits; O89049; further: on the % scale 0 is the no-effect control and ±100 the full control effect; nearly all actives have a fitted effect of over 65% in size
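Rat TrxR1 (90 nM in the dispensed reagent) was pre-reduced with 400 uM NADPH for 5 min at room temperature, then incubated with compound for 15 min. After 400 uM selenite was added, NADPH fluorescence (Ex 340/Em 450 nm) was followed for 8 min.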
FLuc counter 3 = blocks purified firefly luciferase in Nrf2 counterscreen; 1,400 compounds, 4% hits; shares compounds with Nrf2 inh; Potency, µM (top dose mostly 57.5 µM), for inactives: at the top dose activity change, negative = inhibition, actives largely listed as inhibitors; purified firefly luciferase, luminescence inhibition; further: on the % scale 0 is the no-effect control and ±100 the full control effect; nearly all actives have a fitted effect of over 65% in size
Target sequence (P08659 whole entry, looked up): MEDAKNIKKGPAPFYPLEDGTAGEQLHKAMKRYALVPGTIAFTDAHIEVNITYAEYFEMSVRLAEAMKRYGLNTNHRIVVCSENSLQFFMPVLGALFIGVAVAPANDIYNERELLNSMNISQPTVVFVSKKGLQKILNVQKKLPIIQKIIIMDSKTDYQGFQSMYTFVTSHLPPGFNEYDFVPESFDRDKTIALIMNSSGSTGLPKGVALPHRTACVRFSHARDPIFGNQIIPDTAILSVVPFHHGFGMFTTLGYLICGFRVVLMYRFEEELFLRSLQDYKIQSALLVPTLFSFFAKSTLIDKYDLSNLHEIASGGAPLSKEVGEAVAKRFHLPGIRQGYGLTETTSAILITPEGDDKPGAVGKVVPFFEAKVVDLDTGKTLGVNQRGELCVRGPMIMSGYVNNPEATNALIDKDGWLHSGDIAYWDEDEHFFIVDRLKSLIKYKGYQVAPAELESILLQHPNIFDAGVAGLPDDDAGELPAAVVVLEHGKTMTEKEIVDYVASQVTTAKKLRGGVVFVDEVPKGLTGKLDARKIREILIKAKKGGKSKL
A549 tox-2 = counter-screen for Nrf2 inhibitors: cytotoxicity in A549 ARE cells; AID 720523; A549 ARE-Fluc cells, cytotoxicity counterscreen; Potency, µM (titrated, usually from 46.1 µM), without a hit: top-dose activity change, negative = cytotoxicity, usual class: inhibitors; shares compounds with Nrf2 inh; 1,400 compounds, 2% hits;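 further: cells exposed to compounds for 18 to 24 hours; on the % scale 0 is the no-effect control and ±100 the full control effect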
ARE-Fluc inh = confirmation of Nrf2 inhibitors in A549 ARE reporter cells. AID 720524. 1,400 compounds, 74% hits. shares compounds with Nrf2 inh. Potency, µM (titrated, usually from 46.1 µM), without a hit: at the top dose activity change, negative = inhibition, most hits filed as inhibitors. A549 ARE-firefly luciferase reporter, luminescence; further: on the % scale 0 is the no-effect control and ±100 the full control effect; nearly all actives have a fitted effect of over 65% in size
An asterisk follows results filed as active; ? = inconclusive; / = not tested or not shown; ! = a repeat was not active; [ ] = dose if it differs, or a comment. The call rests on the fitted dose curve; in most records, active means well fitted curve in the direction sought with a large enough effect; inconclusive means small, poorly fitted or top-dose-only effect, or another doubt; inactive means no such curve, though single readings can be large; an effect the other way counts as inactive or inconclusive. Potency means the concentration at half of the fitted maximal effect.

SMILES	TrxR1 substrate	Mito fusion yeast	Nrf2 inh	mIDH1 inhibitor	A549 tox-1	TrxR1 inh	FLuc counter 3	A549 tox-2	ARE-Fluc inh
Cc1ccc[n+](Cc2ccc([N+](=O)[O-])cc2)c1	4%	-1%	?	1%	2%	16%	/	/	/
CN1C(=O)/C(=C2\SC(=S)N(CCCCCC(=O)O)C2=O)c2ccccc21	1%	-2%	30%	4%	3%	-10%	/	/	/
Cc1cc(C)c2oc(-c3ccc(NC(=O)c4cc(Br)ccc4Cl)cc3)nc2c1	7%	/	5.8µM*	0%	1%	19%	-13%	-1%	7.3µM*
CN(Cc1ccccc1)C1=CC(=[N+]2CCCC2)CC(C)(C)C1	-13%	3%	4.6µM*	-3%	1%	0%	-19%	?	18µM*
NNC(=O)C1=NOC2COC3(CCN(c4ncccn4)CC3)OCC12 (stereo unspecified)	11%	6%	?	-7%	-4%	14%	/	/	/
CN(C)CCN1C(=O)c2cccc3cc([N+](=O)[O-])cc(c23)C1=O	-1%[11.4 µM]	/	1.6µM*	0%	8.2µM*	-15%[11.4 µM]	1%	?	2.6µM*
O=C(NCCCn1ccnc1)c1ccc(N2CCCCCC2)c([N+](=O)[O-])c1	-6%[57.1 µM]	11%	2.9µM*	-1%	-18%	8%[57.1 µM]	-16%	-12%	4%
CCOC(=O)c1sc2ccccc2c1OC(=O)c1ccc(C)cc1	-21%[57.1 µM]	8%	?	3%	-3%	7%[57.1 µM]	/	/	/
OCC[n+]1ccc(/C=C/c2c[nH]c3ccccc23)cc1	-10%	-16%	6.5µM*	3%	?	-8%	0%	?	8.2µM*
O=C(NC(NC(=S)Nc1c(Cl)cc(Cl)cc1Cl)C(Cl)(Cl)Cl)OCc1ccccc1 (stereo unspecified)	-7%	1%	2.9µM*	4%	?	-21%	-4%	?	23µM*
CCOC(=O)c1c(-c2ccccc2)csc1NC(=O)c1nc(SCC)ncc1Cl	-9%	/	2%	1%	8%	4%	/	/	/
O=C(/C=C/c1ccco1)NC1CCCC1	12%[57.1 µM]	-1%	12%	2%	-5%	-77%	/	/	/
CN(C)c1c(Cl)cc(/C=C2\C=Cc3ccccc32)cc1Cl	9%[0.0914 µM]	/	/	/	/	-8%	/	/	/
CN(C)c1ccc(CCC2C=Cc3ccccc32)cc1 (stereo unspecified)	29%	/	/	/	/	-3%	/	/	/
COc1cc(OC)c(/C=C/c2cc3ccccc3c[n+]2C)c(OC)c1	-15%	/	/	/	/	-23%	3%	?	4.6µM*
C=C1C[C@H]2[C@@H]3C=C(C)C4=CC(=O)CC[C@]4(C)[C@H]3CC[C@]2(C)[C@@]1(OC(C)=O)C(C)=O	-1%	19%	?	8%	-5%	-9%	-1%	-9%	0.16µM*
CC(C)(C)c1ccc(-c2nc3cc(NC(=O)c4cccc(Br)c4)ccc3o2)cc1	1%	/	?	3%	3%	-2%	/	/	/
Nc1ccc(Oc2ccccc2-c2ccccc2)cc1	10%[11.4 µM]	/	9.2µM*	0%	9%	14%[11.4 µM]	?	2%	8.2µM*
CCCCNc1cc(C(=O)O)cc(S(N)(=O)=O)c1Oc1ccccc1	16%[57.1 µM]	-41%	5.8µM*	7%	-3%	3%[57.1 µM]	2%	-7%	6.5µM*
CC(C)[N+](C)(CCOC(=O)C1c2ccccc2Oc2ccccc21)C(C)C	9%[57.1 µM]	25%	5.2µM*	6%	9%	12%[57.1 µM]	-1%	-9%	4.6µM*
CCN(CC)S(=O)(=O)c1ccc2oc(C(=O)NCc3ccc(F)cc3)c(C)c2c1	-6%	18%	6.5µM*	6%	-16%	-3%	-2%	-6%	23µM*
O=C(Nc1cccc(Cl)c1)c1ccc(S(=O)(=O)NCC2CCCO2)cc1 (stereo unspecified)	-2%	-7%	4.6µM*	10%	-17%	-6%	-1%	-3%	13µM*
C#CCn1c(=O)n(-c2cccc(Cl)c2C)c(=O)c2c3c(sc21)CN(C(C)=O)CC3	1%	/	-14%	-10%	1%	3%	/	/	/
Cc1ccc(C(C)(C)C)cc1S(=O)(=O)N1CCC(C(=O)N2CCN(c3ccc(O)cc3)CC2)CC1	-15%	?	9.2µM*	8%	-19%	-11%	?	0%	/
Cc1ccccc1C(=O)N1CCC(N2CCN(Cc3ccc(F)cc3)C(=O)C2=O)CC1	0%[57.1 µM]	/	-64%	8%	20%	10%[57.1 µM]	/	/	/
COc1ccc(-c2nc3c4ccccc4n(CC(=O)Nc4cc(F)ccc4F)c(=O)n3n2)cc1	-1%[57.1 µM]	/	/	-9%	2%	11%[57.1 µM]	/	/	/
COc1ccc(S(=O)(=O)N2CCN(CCOc3ccc(Br)cc3)CC2)cc1OC	-8%	20%	5.8µM*	-5%	-16%	6%	-11%	?	7.3µM*

Bioassay records from PubChem BioAssay.
